Source: PubChem BioAssay (NCI)
This is part of a sample that, as a whole, favours compounds with a hit. Of some 83,000 tested, about 20% had one in any assay.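 Activity criterion: percent growth below 10, measured after cells in 96-well plates were exposed to a single compound concentration for 48 hours.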 The source made the active and inactive calls.

Columns and labels:
Test in all cases: NCI-60 one-dose screen, 48 h (100 = growth as untreated, 0 = no growth, -100 = all killed)
[1] = tested on: NCI-H23 lung
[2] = tested on: NCI-H226 lung; settings: 10 µM unless noted
[3] = tested on: NCI-H322M lung
[4] = tested on: HOP-62 NSCLC
[5] = tested on: NCI-H460 lung
[6] = tested on: HOP-92 NSCLC
[7] = tested on: NCI-H522 lung
[8] = tested on: A549/ATCC NSCLC
[9] = tested on: 786-0 renal
[10] = tested on: COLO 205 colon; settings: 10 µM unless noted

Measured: growth

C=C1CC[C@@H]2[C@](C)(COC(C)=O)[C@H](OC(C)=O)CC[C@@]2(C)[C@@H]1CC(Nc1ccc(S(=O)(=O)Nc2nccs2)cc1)C1=CCOC1=O (stereo partly drawn)
active: [2] -14% | [7]; 10 µM unless noted -61.9% | [9]; 10 µM unless noted 6.27% | [10] -24.6%
inactive: [1]; 10 µM unless noted 38.1% | [3]; 10 µM unless noted 59.9% | [4]; 10 µM unless noted 120% | [5]; 10 µM unless noted 29.5% | [6]; 10 µM unless noted 54% | [8]; 10 µM unless noted 43.7%

COC1=CC(=O)C(OC)=C(O)C1=O
inactive: [1]; 10 µM unless noted 99.1% | [2] 102% | [3]; 10 µM unless noted 93.8% | [4]; 10 µM unless noted 97.9% | [5]; 10 µM unless noted 106% | [6]; 10 µM unless noted 106% | [7]; 10 µM unless noted 96.5% | [8]; 10 µM unless noted 105% | [9]; 10 µM unless noted 95.7% | [10] 103%

CC[C@]1(O)CC2CN(CCc3c([nH]c4ccccc34)C(C(=O)OC)(c3cc4c(cc3OC)N(C=O)[C@H]3[C@@](O)(C(=O)OC)[C@H](OC(C)=O)[C@]5(CC)[C@@H]6C[C@@H]6CN6CC[C@]43[C@@H]65)C2)C1 (stereo partly drawn)
inactive: [2] 19.3% | [3]; 10 µM unless noted 73.9% | [4]; 10 µM unless noted 22.5% | [8]; 10 µM unless noted 17.9%
active: [1]; 10 µM unless noted 6.32% | [5]; 10 µM unless noted 3.37% | [6]; 10 µM unless noted -0.4% | [7]; 10 µM unless noted -21.4% | [9]; 10 µM unless noted 5.62% | [10] -87.9%

CN(C)CCNc1ncc(F)c(-c2cnc3cc(-c4cnn(C)c4)ccn23)n1
inactive: [1]; 0.005 µM 101% | [1]; 30 µM 56.9% | [2] 76.5% [30 µM] | [3]; 0.005 µM 95.6% | [3]; 30 µM 44.7% | [4]; 0.005 µM 103% | [4]; 30 µM 60.2% | [5]; 0.005 µM 101% | [5]; 30 µM 15.7% | [6]; 0.005 µM 105% | [6]; 30 µM 61.4% | [7]; 0.005 µM 92.4% | [7]; 30 µM 51.9% | [8]; 0.005 µM 101% | [8]; 30 µM 34.3% | [9]; 0.005 µM 102% | [9]; 30 µM 44.2% | [10] 25.8% [30 µM]

Nc1nc(N)c2c(n1)NC(c1ccc(Cl)cc1)CC(c1cccc(Nc3ccncc3)c1)=N2 (stereo not drawn)
inactive: [1]; 10 µM unless noted 54.7% | [2] 95.3% | [3]; 10 µM unless noted 63.9% | [4]; 10 µM unless noted 75.5% | [5]; 10 µM unless noted 23.2% | [6]; 10 µM unless noted 48.5% | [7]; 10 µM unless noted 88.6% | [8]; 10 µM unless noted 30.6% | [9]; 10 µM unless noted 41.9% | [10] 50.5%

O=C(NNC(=S)Nc1ccccc1)c1ccncc1
inactive: [1]; 10 µM unless noted 102% | [2] 105% | [3]; 10 µM unless noted 108% | [4]; 10 µM unless noted 106% | [5]; 10 µM unless noted 118% | [6]; 10 µM unless noted 90.2% | [7]; 10 µM unless noted 97.3% | [8]; 10 µM unless noted 107% | [9]; 10 µM unless noted 98.5% | [10] 128%

Cc1ccc(C(=O)c2ccc(CC(=O)N=Nc3c(O)[nH]c4ccc(OC(F)(F)F)cc34)n2C)cc1
inactive: [1]; 10 µM unless noted 90% | [2] 91% | [3]; 10 µM unless noted 96.7% | [4]; 10 µM unless noted 93.3% | [5]; 10 µM unless noted 103% | [6]; 10 µM unless noted 116% | [7]; 10 µM unless noted 85.6% | [8]; 10 µM unless noted 86% | [9]; 10 µM unless noted 101% | [10] 110%

N#Cc1ccccc1-c1ccc(Cn2c(-c3cscn3)nc3c(Cl)cccc32)cc1
inactive: [1]; 10 µM unless noted 70.9% | [2] 66.2% | [3]; 10 µM unless noted 91.6% | [4]; 10 µM unless noted 97.4% | [5]; 10 µM unless noted 82.6% | [6]; 10 µM unless noted 63.7% | [7]; 10 µM unless noted 44.7% | [8]; 10 µM unless noted 72.3% | [9]; 10 µM unless noted 79.8% | [10] 107%

Cc1ccc(Cc2cnc(NC(=O)c3cc(C)oc3C)s2)cc1
inactive: [1]; 10 µM unless noted 76.1% | [2] 90.4% | [3]; 10 µM unless noted 70.8% | [4]; 10 µM unless noted 86% | [5]; 10 µM unless noted 31.3% | [6]; 10 µM unless noted 79.1% | [7]; 10 µM unless noted 57.3% | [8]; 10 µM unless noted 55% | [9]; 10 µM unless noted 76.8% | [10] 115%

C#CCOCC1CN(C)C(=O)O1 (stereo not drawn)
inactive: [1]; 10 µM unless noted 111% | [2] 103% | [3]; 10 µM unless noted 114% | [4]; 10 µM unless noted 131% | [5]; 10 µM unless noted 103% | [6]; 10 µM unless noted 97.8% | [7]; 10 µM unless noted 99.7% | [8]; 10 µM unless noted 93.7% | [9]; 10 µM unless noted 110% | [10] 123%

O=C(Nc1ncc(Cc2cccc(C(F)(F)F)c2)s1)c1ccc2c(c1)OCCO2
inactive: [1]; 10 µM unless noted 31.2% | [2] 21.3% | [3]; 10 µM unless noted 54.1% | [4]; 10 µM unless noted 25.2% | [6]; 10 µM unless noted 51.3% | [8]; 10 µM unless noted 17.2% | [9]; 10 µM unless noted 39.9%
active: [5]; 10 µM unless noted 6.46% | [7]; 10 µM unless noted 8.7% | [10] -7.82%

Cc1ccc(S(=O)(=O)OC[C@@]2(C)CC[C@]3(C)CC[C@]4(C)C(=CC[C@@H]5[C@@]6(C)CCCNC(C)(C)[C@@H]6CC[C@]54C)[C@@H]3C2)cc1
active: [1]; 10 µM unless noted -64.5% | [3]; 10 µM unless noted -87.4% | [4]; 10 µM unless noted -82.8% | [5]; 10 µM unless noted -74.6% | [6]; 10 µM unless noted -71.2% | [7]; 10 µM unless noted -81.5% | [8]; 10 µM unless noted -75.9% | [9]; 10 µM unless noted -79% | [10] -82.6%
inactive: [2] 19.7%

O=c1oc2c(Br)cc(Br)cc2cc1-c1cc(-c2ccc(-c3cc(-c4cc5cc(Br)cc(Br)c5oc4=O)nc(-c4cc5cc(Br)cc(Br)c5oc4=O)c3)cc2)cc(-c2cc3cc(Br)cc(Br)c3oc2=O)n1
inactive: [1]; 10 µM unless noted 96.5% | [2] 102% | [3]; 10 µM unless noted 97.3% | [4]; 10 µM unless noted 104% | [5]; 10 µM unless noted 105% | [6]; 10 µM unless noted 108% | [7]; 10 µM unless noted 86.8% | [8]; 10 µM unless noted 105% | [9]; 10 µM unless noted 111% | [10] 110%
